In ChEMBL document CHEMBL4808148, “HDAC6 screening dataset using tau-based substrate in an enzymatic assay yields selective inhibitors and activators” (2021):
Out of some 5,600 compounds screened, about 150 (2.7%) showed an effect of 50% or more. What follows is part of a selection rich in strong results, with near analogues and random picks from the rest.

What was measured:
[1] = molecular target: T1, Protein deacetylase HDAC6 (Homo sapiens) (UniProt Q9UBN7); settings: at 10 µM
T1 sequence (whole entry): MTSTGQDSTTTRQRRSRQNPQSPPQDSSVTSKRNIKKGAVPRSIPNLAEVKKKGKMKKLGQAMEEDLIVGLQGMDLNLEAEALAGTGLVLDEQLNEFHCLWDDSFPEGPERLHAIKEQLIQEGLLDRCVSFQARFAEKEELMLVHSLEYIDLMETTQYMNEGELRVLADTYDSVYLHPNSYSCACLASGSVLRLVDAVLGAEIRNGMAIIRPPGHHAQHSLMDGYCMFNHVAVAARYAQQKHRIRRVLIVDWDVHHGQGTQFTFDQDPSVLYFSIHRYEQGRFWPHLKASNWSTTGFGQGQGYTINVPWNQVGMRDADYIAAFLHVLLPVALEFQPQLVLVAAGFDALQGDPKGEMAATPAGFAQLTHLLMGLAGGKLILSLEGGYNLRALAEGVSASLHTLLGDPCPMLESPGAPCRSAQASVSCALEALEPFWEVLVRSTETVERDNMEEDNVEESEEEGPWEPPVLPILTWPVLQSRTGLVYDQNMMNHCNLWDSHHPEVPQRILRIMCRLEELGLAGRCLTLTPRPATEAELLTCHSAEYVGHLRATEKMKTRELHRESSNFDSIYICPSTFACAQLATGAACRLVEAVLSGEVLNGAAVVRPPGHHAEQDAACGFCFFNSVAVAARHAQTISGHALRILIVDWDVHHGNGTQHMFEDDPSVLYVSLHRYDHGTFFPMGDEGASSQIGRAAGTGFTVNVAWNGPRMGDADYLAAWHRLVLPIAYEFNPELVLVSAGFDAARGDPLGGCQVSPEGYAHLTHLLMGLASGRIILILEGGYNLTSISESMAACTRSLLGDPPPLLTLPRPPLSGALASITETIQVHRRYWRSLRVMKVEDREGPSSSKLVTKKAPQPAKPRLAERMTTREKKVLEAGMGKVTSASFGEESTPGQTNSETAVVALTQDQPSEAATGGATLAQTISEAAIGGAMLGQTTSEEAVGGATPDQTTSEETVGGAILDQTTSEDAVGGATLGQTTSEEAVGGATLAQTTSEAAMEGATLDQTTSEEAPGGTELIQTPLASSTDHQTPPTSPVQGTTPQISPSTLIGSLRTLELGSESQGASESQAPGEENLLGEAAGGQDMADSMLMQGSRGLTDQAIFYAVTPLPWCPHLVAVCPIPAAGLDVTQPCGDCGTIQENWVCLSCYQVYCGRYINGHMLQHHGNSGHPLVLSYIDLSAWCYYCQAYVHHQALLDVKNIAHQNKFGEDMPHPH

[2] = molecular target: Protein deacetylase HDAC6 (Homo sapiens) (UniProt Q9UBN7); settings: at 10 µM; remark: listed apart in the source

Row | Compound | inhibition [1] | inhibition [2]
1 | Cc1ccnc(NS(=O)(=O)c2ccc(N)cc2)n1 | -3.6% | 
2 | CCN1C(C)(C)CC(Oc2ccc(C(=O)Nc3ccc(NC(=O)Nc4cc(C(C)(C)C)on4)cc3)nc2)CC1(C)C | 8.01% | 
3 | O=C(CCCCCCC(=O)Nc1cccnc1)NO | 98.1% | 
4 | CCCC[C@@H](NC(=O)[C@@H](Cc1cn(C(=O)OC)c2ccccc12)NC(=O)[C@H](CC(C)(C)C)NC(=O)N1[C@H](C)CCC[C@@H]1C)C(=O)O | -9.33% | 
5 | COc1ccc(Cc2cnc(N)nc2N)cc1OC | -3.93% | 
6 | CN(C)C/C=C/C(=O)Nc1ccc(C(=O)Nc2cccc(Nc3ncc(Cl)c(-c4c[nH]c5ccccc45)n3)c2)cc1 | -4.86% | 
7 | CCCn1c(=O)c2[nH]c(-c3cnn(Cc4cccc(C(F)(F)F)c4)c3)nc2n(CC)c1=O | 2.86% | 
8 | CCOc1ccc(-n2c([C@@H](C)N(Cc3cccnc3)C(=O)Cc3ccc(OC(F)(F)F)cc3)nc3ncccc3c2=O)cc1 | -2.97% | 
9 | COc1ccc(S(=O)(=O)Nc2cc(Cl)cc(Cl)c2OC)cc1N1CCNCC1 | -0.38% | 
10 | C[C@]12CC[C@H](O)CC1=CCC1C2CC[C@]2(C)C(n3cnc4ccccc43)=CCC12 (stereo not given in full) | 10.9% | 
11 | CARBOPLATIN, CHEMBL1351 |  | -2.28%
12 | C[C@@]1(F)[C@H](O)[C@@H](CO)O[C@H]1n1ccc(N)nc1=O | -2.29% | 
13 | N#C/C(=C\c1ccc(O)c(O)c1)C(N)=O | 18.8% | 
14 | OC(CN1CCNCC1)Cn1c2ccc(Br)cc2c2cc(Br)ccc21 (stereo not given) | -4.75% | 
15 | COC(=O)c1ccc(O)cc1 | 11.4% | 
16 | CN1C(=O)N[C@H](Cc2c[nH]c3c(Cl)cccc23)C1=O | 2.4% | 
17 | CC(=O)c1ccc2c(c1)[C@@H]1C=CC[C@@H]1[C@H](c1cc3c(cc1Br)OCO3)N2 | -3.37% | 
18 | O=C(CN1CCN(Cc2ccc3c(c2)OCO3)CC1)N1c2ccccc2Sc2ccccc21 | 4.21% | 
19 | Cc1cc(NC(=O)NCCN2CCC(O)(Cc3ccccc3)CC2)c2ccccc2n1 | -3.32% | 
20 | ACRIFLAVINE HYDROCHLORIDE, CHEMBL5219995 |  | 7.54%
21 | O=C(O)/C=C\c1c[nH]cn1 | -0.7% | 
22 | N#C/C(=C\c1ccc(O)c(O)c1)C(=O)Nc1ccccc1 | 93.8% | 
23 | O=S(=O)(O)c1ccc2[nH]c(-c3ccccc3)nc2c1 | 94.7% | 
24 | Cc1ccc2[nH]c(=O)c(C3=NN(C(=O)CCC(=O)O)C(c4ccc(Br)cc4)C3)c(-c3ccccc3)c2c1 (stereo not given) | -0.13% | 
25 | Cc1cc(C)cc(NC(=O)Nc2ccc(OS(N)(=O)=O)cc2)c1 | 76.1% | 

Row | Compound | inhibition [1] | inhibition [2]
26 | Nc1ccc(/N=N/c2ccccc2)c(N)n1 | 78.3% | 
27 | COc1cc(Br)c(S(=O)(=O)Nc2ccc(C(F)(F)F)c(O[C@@H]3CCN(C)C3)c2)cc1OC | -1.99% | 
28 | O=c1cc(-c2ccc(O)cc2)oc2cc(O)cc(O)c12 | 66.2% | 
29 | Cc1cccc(C#Cc2ccccc2)n1 | 94.7% | 
30 | CC(=O)Nc1ccc(C(=O)O)cc1 | -3.9% | 
31 | FLUPENTIXOL, CHEMBL6066864 |  | 14.4%
32 | N[C@@H](CCC(=O)O)C(=O)O | -3.62% | 
33 | CN(C)C(=O)COC(=O)Cc1ccc(OC(=O)c2ccc(NC(=N)N)cc2)cc1 | 96.5% | 
34 | O=C(O)COc1ccc(/C=C2\SC(=O)NC2=O)cc1 | 95% | 
35 | COc1ccc(-c2c(C)c(C(=O)NN3CCCCC3)nn2-c2ccc(Cl)cc2Cl)cc1 | 3.52% | 
36 | NC(Cn1ccc(=O)n(Cc2ccccc2C(=O)O)c1=O)C(=O)O (stereo not given) | -9.78% | 
37 | COc1ccc2[nH]c(SCc3ncc(C)c(OC)c3C)nc2c1 | 7.26% | 
38 | CCC(C(=O)O)c1ccc(CC(C)C)cc1 (stereo not given) | 5.56% | 
39 | COC[C@@H](c1ccc(C(F)(F)F)cc1)N1CCN(C2(C)CCN(C(=O)c3c(C)ncnc3C)CC2)C[C@@H]1C | 6.58% | 
40 | O=C1Nc2ccccc2C2=NC(CN3CCN(c4ccccc4)CC3)CN12 (stereo not given) | -3.43% | 
41 | COc1cc(C(=O)N(CCC2CCCN2C)C/C(C)=C/c2ccccc2F)cc(OC)c1OC (stereo not given) | -2.86% | 
42 | O=C(O)c1cc2ccccc2s1 | -8.12% | 
43 | CC/C(=C(\c1ccc(O)cc1)c1ccc(OCCNC)cc1)c1ccccc1 | -2.91% | 
44 | O=C(NC1CCC1)c1ccc(C#Cc2cccc(F)c2)nc1 | 24.9% | 
45 | Cc1ccc(C(=O)C(C)CN2CCCCC2)cc1 (stereo not given) | 4.79% | 
46 | CCCCCCCCCCCCCCCCNc1ccc(C(=O)O)cc1 | 2.63% | 
47 | CC(C)(C)[C@H]1CC[C@H](CC2=C(O)C(=O)c3ccccc3C2=O)CC1 | 4.06% | 
48 | O=C1NC(=O)/C(=C/c2cccc(C(F)(F)F)c2)S1 | 8.21% | 
49 | O=C(c1ccccc1)c1ccc2n1CCC2C(=O)O (stereo not given) | 75.8% | 
50 | CN1CCc2c(c3ccccc3n2Cc2ccc(C(=O)NO)cc2)C1 | 97% | 
